This is an account of results in PubChem BioAssay (NCATS).

Each structure is given as a SMILES string. A number with no mark means an inactive call. Records with an inconclusive call do not appear. Activity calls are given as the source filed them. Unless noted, the call rests on the fitted dose curve; in most records, active means well fitted curve in the direction sought with a large enough effect; inconclusive means small, poorly fitted or top-dose-only effect, or another doubt; inactive means no such curve, though single readings can be large; an effect the other way counts as inactive or inconclusive.

The nature of assay [1]: S16 Schwann cell PMP22 intronic element firefly luciferase assay (AID 624032).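 Further: plate controls were DMSO for no effect and PTC124 positive control mean for full effect; nearly all actives have a fitted effect of over 30% in size.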 A digest of the protocol: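 Rat S16 Schwann cells stably carrying a PMP22 intronic element-driven Fluc reporter were seeded overnight, then exposed to compounds for 24 h at 37 °C. Luminescence was normalized to PTC124 (positive control) and DMSO (0% activity).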
The next assay deals with AA1029. In words: qHTS profiling for inhibitors of Plasmodium falciparum proliferation (AID 504749). Further: nearly all actives have a fitted effect of over 60% in size. Further: potency means the concentration at half of the fitted maximal effect. The settings on record: P. falciparum in erythrocytes, SYBR Green DNA, 72 h; series mostly up to 12.8 µM. A digest of the protocol:
(§1)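 Parasite proliferation within erythrocytes, 72 h exposure. Endpoint: SYBR Green I fluorescence after overnight lysis at room temperature. Controls: 0.29 uM artemisinin, DMSO.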

The next assay deals with CP194. The assay is described as above. Conditions: P. falciparum in erythrocytes, SYBR Green DNA, 72 h; series mostly up to 12.8 µM. In a few lines:
as §1

The subject of a further assay is CP211. The assay is described as above. The settings on record: P. falciparum in erythrocytes, SYBR Green DNA, 72 h; series mostly up to 12.8 µM. A digest of the protocol: as §1
In the next assay the test system is CP291. Described as above. The settings on record: P. falciparum in erythrocytes, SYBR Green DNA, 72 h; series mostly up to 12.8 µM. In a few lines:
as §1

Another assay has as its system CP335. The description is as above. The settings on record: P. falciparum in erythrocytes, SYBR Green DNA, 72 h; series mostly up to 12.8 µM. In a few lines:
as §1

For a further assay, the system named is GB4. The assay is described as above. The settings on record: P. falciparum in erythrocytes, SYBR Green DNA, 72 h; series mostly up to 12.8 µM. In a few lines:
as §1

In a further assay the test system is P93_24. The assay is described as above. The settings on record: P. falciparum in erythrocytes, SYBR Green DNA, 72 h; series mostly up to 12.8 µM. In a few lines: as §1
In another assay the test system is P94_40. Described as above. The settings on record: P. falciparum in erythrocytes, SYBR Green DNA, 72 h; series mostly up to 12.8 µM. A digest of the protocol: as §1
In another assay the test system is PC26. The description is as above. Conditions: P. falciparum in erythrocytes, SYBR Green DNA, 72 h; series mostly up to 12.8 µM. A digest of the protocol:
as §1

A further assay deals with TAB109. Described as above. Conditions: P. falciparum in erythrocytes, SYBR Green DNA, 72 h; series mostly up to 12.8 µM. A digest of the protocol:
as §1

A further assay concerns W2. The description is as above. Conditions: P. falciparum in erythrocytes, SYBR Green DNA, 72 h; series mostly up to 12.8 µM. In a few lines: as §1
Assay [2] deals with Cytochrome P450 3A4 (Homo sapiens) (UniProt P08684). In words: qHTS Assay for Inhibitors and Substrates of Cytochrome P450 3A4 (AID 884). Further: potency means the concentration at half of the fitted maximal effect; nearly all actives have a fitted effect of over 50% in size. In a few lines:
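20 nM human CYP3A4 with 25 uM Luciferin-PPXE (at KM) in 200 mM KPO4, preincubated 10 min with compound; NADPH regeneration started a 60 min RT reaction. Luciferin detected by luminescence, normalized to 57 uM ketoconazole as full inhibition.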

Assay [3] has the same target. In words: qHTS Assay for Activators of Cytochrome P450 3A4 (AID 885). Further: nearly all actives have a fitted effect of over 65% in size. In a few lines: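 Human CYP3A4 (20 nM) with Luciferin-PPXE at 25 uM (its KM) in 200 mM KPO4; 10 min compound preincubation, then NADPH regeneration and 60 min reaction at RT. Luciferin read by luminescence; normalized to 57 uM ketoconazole full inhibition.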
A general note: In qHTS, concentration-response curves come from the screen itself.

Assay [4] in a line: S16 Schwann cell PMP22 intronic element beta-lactamase assay (AID 624044; calls by dose curve;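 further: 0% = DMSO and -100% = potassium clavulanate positive control; nearly all actives have a fitted effect of over 15% in size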). A digest of the protocol:
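Rat S16 Schwann cells with beta-Lac driven by a PMP22 intronic element, compound-treated 24 h at 37 °C. LiveBLAzer FRET B/G read: 460 nm normalized to potassium clavulanate vs DMSO; 535 nm FRET as viability; concentration-effect curves classified.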

The test system of a further assay is 7G8. In words: qHTS profiling for inhibitors of Plasmodium falciparum proliferation (AID 504749). Further: nearly all actives have a fitted effect of over 60% in size. Further: potency means the concentration at half of the fitted maximal effect. The settings on record: P. falciparum in erythrocytes, SYBR Green DNA, 72 h; series mostly up to 12.8 µM. In a few lines:
as §1

The test system of the next assay is CP215. Described as above. Conditions: P. falciparum in erythrocytes, SYBR Green DNA, 72 h; series mostly up to 12.8 µM. In a few lines: as §1
Assay [5] is described as follows: qHTS Assay for Identification of Small Molecule Agonists for Hypoxia Response Element Signaling Pathway (AID 914; active means well fitted activation curve with a large enough effect in the signal ratio, with a control signal flat, not every such curve was filed as active; the % refers to the signal ratio; further: % of control where 0% means no effect). The settings on record: ME-180 (cervical carcinoma) HRE-bla reporter, beta-lactamase ratio, CoCl2, 17 h; activation: hits give high values. A digest of the protocol: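 HRE-bla ME-180 cells with beta-lactamase reporter under hypoxia response element, compounds with EC50 CoCl2 for 17 hours at 37 C. CCF4 substrate, 460nm/530nm emission ratio gave %Activity; AC50 from titration series.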

Assay [6] can be described thus: Confirmation and Secondary Assay for Modulators of Hemoglobin Beta Chain Splicing at IVS2 705 locus (AID 930).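 Further: HeLa cells stably expressing the EGFP-705 splicing reporter; GFP fluorescence per well restored by corrected splicing of the IVS2-705 intron in EGFP; % of control where 0% means no effect.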 In a few lines:
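HeLa cells stably carrying EGFP interrupted by mutant beta-globin intron 2 (IVS2-705) treated 2 days at 37C with compound; 500 nM antisense PNA as control. Correct splicing read as total peak GFP intensity per well by laser-scanning cytometry.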

Chain of Cytochrome P450 3A4 (Homo sapiens) (P08684 whole entry, looked up): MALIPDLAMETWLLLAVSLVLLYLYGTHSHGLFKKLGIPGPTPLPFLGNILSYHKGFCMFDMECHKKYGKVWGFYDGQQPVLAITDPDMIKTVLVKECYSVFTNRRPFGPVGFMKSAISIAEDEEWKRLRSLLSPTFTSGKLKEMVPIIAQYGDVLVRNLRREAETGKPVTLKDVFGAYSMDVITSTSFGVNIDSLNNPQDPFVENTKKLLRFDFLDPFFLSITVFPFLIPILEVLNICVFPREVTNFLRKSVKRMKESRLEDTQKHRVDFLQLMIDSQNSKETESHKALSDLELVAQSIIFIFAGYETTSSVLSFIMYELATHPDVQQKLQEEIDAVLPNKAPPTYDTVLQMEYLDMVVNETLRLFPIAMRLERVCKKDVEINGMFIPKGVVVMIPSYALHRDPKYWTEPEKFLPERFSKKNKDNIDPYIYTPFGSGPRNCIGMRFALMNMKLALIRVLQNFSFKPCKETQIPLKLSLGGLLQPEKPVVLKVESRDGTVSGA

Take `NC[C@@H]1O[C@H](O[C@@H]2[C@H](O[C@@H]3O[C@H](CO)[C@@H](O)[C@@H]3O)[C@@H](O)[C@@H](N)C[C@H]2N)[C@@H](N)[C@H](O)[C@@H]1O`: the Potency entry (in assay [1]; with AA1029; in the assay on CP194; in the assay on CP211; with CP291; in the assay on CP335) was “inactive” in each case. The Potency entry with GB4, in the assay on P93_24, in the assay with P94_40, with PC26, in the assay with TAB109 and in the assay on W2 was “inactive” in each case.
On to `O=C(c1cc(C(F)(F)F)cc(C(F)(F)F)c1)N1CCC[C@@]2(CCN(c3ccccn3)C2)C1`, for which the Potency in assay [2] is 3980 nM (active). Further, the Potency entry in [3] is “inactive”.
Regarding `C1CCN2C[C@@H]3C[C@@H](CN4CCCC[C@H]34)[C@H]2C1`, the Potency entry (in assay [1]; in assay [4]; with 7G8; with AA1029; with CP194; in the assay with CP211) was “inactive” throughout. The Potency result in the assay on CP291, in the assay with CP335, in the assay on GB4, in the assay on P93_24, in the assay on P94_40 and in the assay on PC26 was “inactive” in each case. In addition, the Potency result in the assay with TAB109 is “inactive”.
For `NCc1ccccc1CC(=O)N[C@@H]1C(=O)N2C(C(=O)O)=C(CSc3nnnn3CC(=O)O)CS[C@@H]12`, the Potency result (in assay [1]; in assay [4]; with 7G8; in the assay on AA1029; with CP194; in the assay on CP211) was “inactive” each time. Moreover, the Potency result with CP215, with CP291, in the assay on CP335, in the assay on GB4, in the assay with P93_24 and in the assay with P94_40 was “inactive” throughout. Further, the Potency entry in the assay with PC26, with TAB109 and in the assay with W2 was “inactive” in each case.
Consider `Cc1onc(-c2ccccc2Cl)c1C(=O)N[C@H]1C(=O)N2[C@H]1SC(C)(C)[C@H]2C(=O)O`, for which the Potency result (in assay [4]; in the assay on AA1029; in the assay with CP194; with CP211; with CP215; with CP291) was “inactive” each time. The Potency result with CP335, with GB4, in the assay on P93_24, with P94_40, in the assay on PC26 and in the assay with TAB109 was “inactive” in each case. Besides, in the assay on W2, the Potency result is “inactive”.
As to `CCN1CCC[C@@H](OC(=O)C(c2ccccc2)c2ccccc2)C1`, the Potency entry (in [3]; in assay [4]; with CP211) was “inactive” in each case. Besides, in the assay with W2, the Potency is 1440 nM (active).
Regarding `CN[C@H]1[C@@H](O)[C@@H](NC)[C@@H]2O[C@@]3(O)C(=O)C[C@@H](C)O[C@H]3O[C@H]2[C@H]1O`, the Potency entry (in assay [1]; in assay [4]; in the assay on 7G8; in the assay with AA1029; in the assay on CP194; in the assay with CP211) was “inactive” in each case. For the same molecule, the Potency result in the assay with CP215, in the assay on CP291, in the assay with CP335, in the assay with GB4, in the assay with P93_24 and with P94_40 was “inactive” each time. Moreover, the Potency result with PC26, with TAB109 and in the assay on W2 was “inactive” throughout.
For `CC(=O)OCC(=O)[C@@]12OC(C)(C)O[C@@H]1C[C@H]1[C@H]3C[C@H](F)C4=CC(=O)C=C[C@@]4(C)[C@]3(F)[C@H](O)C[C@@]12C`, the Potency result (in assay [1]; in the assay on AA1029; in the assay with CP194; in the assay on CP211; in the assay with CP215; in the assay with CP291) was “inactive” each time. The Potency entry in the assay with CP335, in the assay on GB4, with P93_24, in the assay on P94_40, with PC26 and in the assay with TAB109 was “inactive” in each case. Besides, the Potency result in the assay on W2 is “inactive”.
`CC[C@H]1NC(=O)c2cc(S(N)(=O)=O)c(Cl)cc2N1`: in [5], the activation was 3.52%. In addition, the Potency entry (in assay [1]; with 7G8; with AA1029; in the assay with CP194; in the assay on CP211; in the assay on CP291) was “inactive” throughout. Also, the Potency entry in the assay on CP335, with GB4, in the assay on P93_24, in the assay with P94_40, in the assay on TAB109 and with W2 was “inactive” each time.
On to `COc1ccc(OC)c([C@H](O)CNC(=O)CN)c1`, for which the Potency entry (in assay [1]; in the assay on 7G8; in the assay on AA1029; in the assay with CP194; in the assay on CP211; with CP215) was “inactive” in each case. Moreover, the Potency result in the assay on CP291, in the assay on CP335, in the assay on GB4, in the assay on P93_24, in the assay on P94_40 and in the assay on PC26 was “inactive” in each case. Moreover, the Potency entry in the assay on TAB109 and with W2 was “inactive” in each case.
In the case of `CS(=O)(=O)Nc1cccc(-c2nc(Nc3ccccc3)c3ccccc3n2)c1`, the Potency result in assay [3] and in assay [6] was “inactive” throughout. For the same molecule, the activation in assay [5] was 6.74%.
In the case of `CC(=O)O[C@H]1C[C@@]2(C)[C@H](C[C@@H](O)[C@H]3[C@@]4(C)CC[C@@H](O)[C@@H](C)[C@H]4CC[C@@]32C)C1=C(CCC=C(C)C)C(=O)O`, the Potency result (in [1]; in assay [4]; in the assay with AA1029; in the assay on CP194; with CP211; in the assay with CP215) was “inactive” in each case. Also, the Potency result in the assay with CP291, with CP335, with GB4, in the assay on P93_24, in the assay on P94_40 and in the assay on PC26 was “inactive” each time. In addition, the Potency entry in the assay with TAB109 and with W2 was “inactive” in each case.
In the case of `CC(C)(C)NC(=O)[C@@H]1CC[C@@H]2[C@@H]3CC[C@@H]4NC(=O)C=C[C@@]4(C)[C@H]3CC[C@]21C`, the Potency result (in assay [4]; with AA1029; with CP194; with CP211; in the assay on CP215; in the assay with CP291) was “inactive” in each case. The Potency entry in the assay on CP335, with GB4, in the assay on P93_24, in the assay with P94_40, in the assay with PC26 and in the assay with TAB109 was “inactive” each time. For the same molecule, the Potency result with W2 was “inactive”.
Regarding `CN1CCC2(CC1)CCN(C(=O)c1ccncc1)CC2`, the activation in assay [5] is 7.12%.
For `Cc1ncc([N+](=O)[O-])n1C[C@H](O)CCl`, the activation in assay [5] was -4.65%. Also, the Potency result in the assay on 7G8, in the assay with AA1029, with CP194, in the assay with CP211, with CP215 and with CP291 was “inactive” throughout. Further, the Potency result in the assay with CP335, with GB4, in the assay with P93_24, in the assay with P94_40, with PC26 and in the assay on W2 was “inactive” throughout.
